From PubChem BioAssay (NCATS)
The source made the active and inactive calls. Calls come from the whole dose curve; as a rule, active = well fitted activation curve with a large enough effect; inconclusive = small, poorly fitted or top-dose-only effect, or effect the other way; inactive = flat fitted curve, though single readings scatter.

Assay: Cellular Toxicity (caspase-3) Renal Proximal Tubule (AID 667);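 note: cells exposed to compound for 16 hours at 37 °C before detection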
Conditions: renal proximal tubule cells, primary cells freshly taken from rat, solvent-only wells 0%, staurosporine 100%; series mostly up to 91.7 µM
Source text: NIH Chemical Genomics Center [NCGC]
NIH Molecular Libraries Screening Centers Network [MLSCN]
National Institutes of Environmental Health Sciences [NIEHS]
National Toxicology Program [NTP]
We have developed a 1536-well cell-based assay for quantitative high throughput screening (qHTS) against a number of cell lines to determine in vitro caspase 3/7 activity of small molecules. This particular assay uses the primary kidney proximal tubule cells freshly isolated from rat.
NCGC Assay Protocol Summary:
The Caspase-Glo 3/7 assay (Promega) is a homogeneous method to measure caspase-3 and caspase-7 activities in cultured cells. The quantitation of caspase 3/7 activity is based on the cleavage of a peptide-aminoluciferin substrate. After caspase cleaves the substrate the free aminoluciferin is liberated and serves as the substrate of luciferase, which generates the light. The luminescent signal is proportional to the amount of caspase 3/7 activity present.
Using the Caspase-Glo 3/7 assay, the amount of caspase 3/7 activity was measured in the rat kidney proximal tubule cells with complete culture medium following compound treatment for 16 hours. The assay was performed in opaque white 1536-well plates. In the screen, staurosporine and doxorubicin were used as positive controls. Library compounds were measured for their ability to cause the activation of caspase 3/7 in the cell line, as reflected by an increase in luminescence signal, in a concentration-dependent manner. Data were normalized to the controls for basal activity (DMSO only) and 100% stimulation (10 uM staurosporine). AC50 values were determined from concentration-response data modeled with the standard Hill equation.
qHTS protocol for caspase 3/7 assay in rat kidney proximal tubule cells
[Step] [Parameter] [Value] [Description]
1. Reagent; 5 uL; 1000 rat kidney proximal tubule cells/well
2. Time; 5 hr; 37 °C incubation
4. Controls; 23 nL; doxorubicin 7 pM to 100 uM & staurosporine 1.4 pM to 20 uM
5. Time; 16 hr; 37 °C incubation
6. Reagent; 5 uL; Caspase-Glo 3/7 reagent
7. Time; 1 hr; Room Temperature
8. Detection; Luminescence; Viewlux plate reader
Keywords: caspase 3/7, apoptosis, rat kidney proximal tubule cells, luminescence, NTPHTS, NTPHTS_NCGC, NIEHS, EPA, DSSTox, MLSMR, MLSCN, NIH Roadmap, qHTS, NCGC

| Compound | outcome |
| --- | --- |
| O=P(O)(O)O | inactive |
| Oc1ccc(/C=C/c2cc(O)cc(O)c2)cc1 | inactive |
| [O-][N+](=Nc1ccccc1)c1ccccc1 | inactive |
| C[C@H](CCC(=O)O)[C@H]1CC[C@H]2[C@@H]3CC[C@@H]4C[C@H](O)CC[C@]4(C)[C@H]3C[C@H](O)[C@]12C | inactive |
| OCl | inactive |
| Nc1ccc(N=Nc2ccccc2)c(N)n1 | inactive |
| O=c1n(CC2CO2)c(=O)n(CC2CO2)c(=O)n1CC1CO1 (stereo unspecified) | inactive |
| OCC(O)CO | inactive |
| OC[C@H]1O[C@@H]2O[C@H]3[C@H](O)[C@@H](O)[C@@H](O[C@H]4[C@H](O)[C@@H](O)[C@@H](O[C@H]5[C@H](O)[C@@H](O)[C@@H](O[C@H]6[C@H](O)[C@@H](O)[C@@H](O[C@H]7[C@H](O)[C@@H](O)[C@@H](O[C@H]1[C@H](O)[C@H]2O)O[C@@H]7CO)O[C@@H]6CO)O[C@@H]5CO)O[C@@H]4CO)O[C@@H]3CO | inactive |
| Cc1ccc(S(=O)(=O)O)cc1C | inactive |
| C[C@H]1O[C@@H](O[C@H]2[C@@H](O)C[C@H](O[C@H]3[C@@H](O)C[C@H](O[C@H]4CC[C@@]5(C)[C@H](CC[C@@H]6[C@@H]5C[C@@H](O)[C@]5(C)[C@@H](C7=CC(=O)OC7)CC[C@]65O)C4)O[C@@H]3C)O[C@@H]2C)C[C@H](O)[C@@H]1O | inactive |
| COC(=O)c1ccccc1O | inactive |
| CC(C)(C)CC(C)(C)c1ccc(OCCO)cc1 | inactive |
| CC/C=C\C/C=C\C/C=C\CCCCCCCC(=O)O | inactive |
| O.O.O.O.O.O.O.O=S(=O)([O-])[O-].[Co+2] | inactive |
| OCc1ccccc1 | inactive |
| CCOC(C)OCC | inactive |
| CO | inactive |

| Compound | outcome |
| --- | --- |
| CC[C@H]1OC(=O)[C@H](C)[C@@H](O[C@H]2C[C@@](C)(OC)[C@@H](O)[C@H](C)O2)[C@H](C)[C@@H](O[C@@H]2O[C@H](C)C[C@H](N(C)C)[C@H]2O)[C@](C)(O)C[C@@H](C)CN(C)[C@H](C)[C@@H](O)[C@]1(C)O | inactive |
| C/C=C/C=C/C(=O)O | inactive |
| CC1=CC(=O)NS(=O)(=O)O1 | inactive |
| Nc1nccs1 | inactive |
| NC(N)=O | inactive |
| CC(C)O | inactive |
| NCCN | inactive |
| ClC(Cl)Cl | inactive |
| CCCCO | inactive |
| OB(O)O | inactive |
| CO/N=C(/C(=O)N[C@@H]1C(=O)N2C(C(=O)O)=C(COC(N)=O)CS[C@H]12)c1ccco1 | inactive |
| C[C@H](CCC(=O)O)[C@H]1CC[C@H]2[C@@H]3[C@H](O)C[C@@H]4C[C@H](O)CC[C@]4(C)[C@H]3C[C@H](O)[C@]12C | inactive |
| CCCCC | inactive |
| Nc1ncnc2c1ncn2[C@H]1CC[C@@H](CO)O1 | inactive |
| Oc1cccc(O)c1O | inactive |
| CC1=CCC2CC1C2(C)C (stereo unspecified) | inactive |
| c1ccc2ccccc2c1 | inactive |
| Cc1ncc[nH]1 | inactive |
